From PubChem BioAssay
Shown are actives, neighbours in structure and some others; about 8.1% of the full set was active somewhere.
NOMO-1 viab = NOMO-1 AML cell viability reduction, primary screen, STK33 inhibitor project, CellTiter-Glo luminescence; NOMO-1 AML viability, 72 h; inhibition, % (concentration not given with the values); hit rate 7.5% among 37,000; AID 2330, 2010; in the data active means inhibition above about 80%; inconclusive means no clear call, values can overlap the other calls
Hedgehog inh = Hedgehog pathway signaling inhibitors, primary screen, luminescence, Shh-LIGHT2 cells, Gli-luciferase. inhibition, % (concentration not given with the values). Shh-LIGHT2 Gli-luciferase reporter, 30 h. hit rate 2.1% among 22,000. AID 2313, 2010;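 active means mean inhibition across valid replicates above about 65%, limit read from the data; inconclusive means mean under the limit, yet half or more replicates past it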;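 further: pathway switched on by Shh-conditioned medium diluted 1 in 25 in low serum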
MITF inh = inhibitors of MITF, primary screen, MITF inhibitor project, cell-based, luminescence; hit rate 0.28% among 37,000; inhibition, % (no concentration beside the values); TRPM1 promoter luciferase, 24 h; in the data active means inhibition above about 85%; inconclusive means no clear call, values can overlap the other calls; inactive means below about 68%;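 further: human melanocyte line stably carrying TRPM1 promoter luciferase reporter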
Large screens that a line does not name were inactive.

COc1ccc(CN(C)C[C@@H]2Oc3ccc(NS(=O)(=O)c4ccc(C)cc4)cc3CC(=O)N([C@H](C)CO)C[C@@H]2C)cc1	none
C[C@@H]1CN([C@@H](C)CO)C(=O)c2cc(NS(=O)(=O)c3ccc(F)cc3)ccc2O[C@H]1CN(C)Cc1ccc(-c2ccccc2)cc1	NOMO-1 viab 107
C[C@H](CO)N1C[C@H](C)[C@H](CN(C)Cc2ccc3c(c2)OCO3)Oc2c(NC(=O)Nc3ccccc3)cccc2C1=O	none
Cc1[nH]c2ccccc2c1C(O)c1cccnc1 (centres undefined)	Hedgehog inh inconclusive
Cc1ccc(S(=O)(=O)Nc2ccc3c(c2)CC(=O)N([C@@H](C)CO)C[C@H](C)[C@@H](CN(C)Cc2ccc(C(F)(F)F)cc2)O3)cc1	NOMO-1 viab 98, Hedgehog inh 69
C[C@@H]1CN([C@@H](C)CO)C(=O)c2cc(NS(=O)(=O)c3ccc(Cl)cc3)ccc2O[C@H]1CN(C)C(=O)Nc1ccc(F)cc1	none (no result: Hedgehog inh)
Cc1cccc(C(=O)Nc2cccc(OCC(=O)O)c2)c1	none (no result: Hedgehog inh)
CCOC(=O)CSc1n[nH]c(-c2ccc(Cl)cc2)n1	NOMO-1 viab 118.6 (no result: Hedgehog inh)
O=C(CSc1nnc(-c2ccc(Br)cc2)o1)Nc1ccc(Cl)cc1Cl	none (no result: Hedgehog inh)
C[C@@H]1CN([C@H](C)CO)C(=O)c2cc(NC(=O)NC3CCCCC3)ccc2O[C@@H]1CN(C)Cc1ccc(C(=O)Nc2ccccc2N)cc1	NOMO-1 viab 99.0 (no result: Hedgehog inh)
C[C@H](CO)N1C[C@H](C)[C@H](CN(C)Cc2ccc(-c3ccccc3)cc2)Oc2ccc(NS(=O)(=O)c3ccc(F)cc3)cc2C1=O	none (no result: Hedgehog inh)
Cc1ccc(S(=O)(=O)Nc2cccc3c2O[C@@H](CN(C)S(=O)(=O)c2ccc(Cl)cc2)[C@H](C)CN([C@@H](C)CO)C3=O)cc1	none
CS(=O)(=O)N(CC(=O)Nc1cc(Cl)ccc1Oc1ccccc1)c1ccccc1Br	none (no result: Hedgehog inh)
COc1ccc(-n2c(SCC(=O)c3ccc(Cl)cc3)nnc2-c2ccccc2)cc1	none (no result: Hedgehog inh)
N#Cc1ccccc1NC(=O)CSc1ccccn1	none
O=C(c1ccccc1)N1CN(C2CCCCC2)Cc2c1sc1c2CCCC1	NOMO-1 viab 116
Cc1ccc(S(=O)(=O)Nc2ccc3c(c2)CC(=O)N([C@H](C)CO)C[C@@H](C)[C@@H](CN(C)Cc2ccc(C(=O)O)cc2)O3)cc1	none
COc1cc(C(=O)N=C2C(C)=CC(=O)C=C2C)cc(OC)c1OC	NOMO-1 viab 135 (no result: Hedgehog inh)
COc1ccc2c(=O)cc(-c3ccccc3)oc2c1	none
CCC(C)CC(C)/C=C\C1OC2=C(C(=O)OC2(C)O)C(O)C1O (centres undefined)	NOMO-1 viab 108, Hedgehog inh inconclusive, MITF inh inconclusive
COc1ccc(NC(=O)Nc2cccc3c2O[C@@H](CN(C)Cc2ccc(-c4ccccc4)cc2)[C@H](C)CN([C@@H](C)CO)C3=O)cc1	none
Cc1noc(C)c1NC(=O)Nc1cccc2c1O[C@H](CN(C)S(=O)(=O)c1ccc(F)cc1)[C@@H](C)CN([C@@H](C)CO)C2=O	none
C[C@H]1C(=O)N2c3ccccc3[C@@]3(O)C[C@@H]4C(=O)N[C@@](C)(c5nc6ccccc6c(=O)n54)N1[C@@H]23	none
C[C@H](CO)N1C[C@H](C)[C@H](CN(C)C(=O)Nc2ccc(F)cc2)Oc2ccc(NC(=O)Nc3ccc(C(F)(F)F)cc3)cc2CC1=O	none
C[C@@H]1CN([C@@H](C)CO)C(=O)c2cccc(NC(=O)Nc3ccc(C(F)(F)F)cc3)c2O[C@H]1CN(C)Cc1ccc(Cl)c(Cl)c1	NOMO-1 viab 107
CC1(C)Cc2nc3sc4c(SCC(=O)NCc5ccccc5)ncnc4c3cc2CO1	NOMO-1 viab 119 (no result: Hedgehog inh)
CC(C)NC(=O)Nc1ccc2c(c1)C(=O)N([C@H](C)CO)C[C@@H](C)[C@H](CN(C)Cc1ccc(C(=O)Nc3ccccc3N)cc1)O2	none (no result: Hedgehog inh)
Cc1ccc(S(=O)(=O)Nc2ccc3c(c2)CC(=O)N([C@H](C)CO)C[C@@H](C)[C@H](CN(C)Cc2ccc(C(=O)O)cc2)O3)cc1	none
C[C@@H]1CCCCO[C@H](CN(C)C(=O)Nc2cccc3ccccc23)[C@@H](C)CN([C@H](C)CO)C(=O)c2cc(NS(=O)(=O)c3ccc(F)cc3)ccc2O1	NOMO-1 viab 94
COc1ccccc1NC(=O)c1ccc(CSc2nc3ccccc3o2)cc1	none (no result: Hedgehog inh)
Cc1ccc(S(=O)(=O)N(C)C[C@@H]2Oc3c(NC(=O)Nc4ccccc4)cccc3C(=O)N([C@H](C)CO)C[C@@H]2C)cc1	Hedgehog inh 121
O=C1C=CC(=O)c2c(O)c(Cl)c(Cl)c(O)c21	NOMO-1 viab 98
C[C@H](CO)N1C[C@H](C)[C@H](CN(C)CC2CCCCC2)Oc2c(NC(=O)Nc3ccc(C(F)(F)F)cc3)cccc2C1=O	NOMO-1 viab 116
C[C@H](CO)N1C[C@H](C)[C@@H](CN(C)S(=O)(=O)c2ccc(Cl)cc2)Oc2c(NC(=O)c3ccc(-c4nccs4)cc3)cccc2C1=O	none
C[C@@H]1CCCCO[C@@H](CN(C)Cc2ccc3c(c2)OCO3)[C@@H](C)CN([C@H](C)CO)C(=O)c2cc(NC(=O)Nc3ccc(F)cc3)ccc2O1	none (no result: Hedgehog inh)
CC(Oc1ccccc1)C(=O)Nc1cccc(-c2nnc(-c3ccccc3)o2)c1 (centres undefined)	none (no result: Hedgehog inh)
Cc1ccc(S(=O)(=O)Nc2ccc3c(c2)CC(=O)N([C@@H](C)CO)C[C@@H](C)[C@@H](CN(C)CC2CCCCC2)O3)cc1	NOMO-1 viab 97.1
C[C@H](CO)N1C[C@H](C)[C@H](CN(C)Cc2ccc(C(F)(F)F)cc2)Oc2c(NC(=O)c3nc4ccccc4s3)cccc2C1=O	NOMO-1 viab 96
CCc1ccccc1OCC(=O)Nc1sc2c(c1C(N)=O)CCCC2	none (no result: Hedgehog inh)
CC(C)(C)c1cn2c3ccccc3nc2n1CCCN1CCCCC1	none (no result: Hedgehog inh)
COc1ccc(S(=O)(=O)N(C)C[C@@H]2Oc3c(NC(=O)Nc4ccc(C(F)(F)F)cc4)cccc3C(=O)N([C@@H](C)CO)C[C@H]2C)cc1	none
Cc1ccc(S(=O)(=O)Nc2cccc3c2O[C@H](CN(C)Cc2ccc(Cl)c(Cl)c2)[C@H](C)CN([C@@H](C)CO)C3=O)cc1	NOMO-1 viab 103.9
C[C@H]1CN([C@@H](C)CO)C(=O)c2cccc(NS(=O)(=O)c3ccc(F)cc3)c2O[C@@H]1CN(C)S(=O)(=O)c1ccccc1	none
C[C@@H]1CN([C@H](C)CO)C(=O)Cc2cc(NC(=O)Nc3ccc(F)cc3)ccc2O[C@@H]1CN(C)Cc1ccc(Cl)c(Cl)c1	NOMO-1 viab 114
COc1ccc(-c2coc3cc(O[C@@H]4O[C@H](CO)[C@@H](O)[C@H](O)[C@H]4O)cc(O)c3c2=O)cc1	none
COc1ccc(NC(=O)N(C)C[C@H]2Oc3ccc(NS(C)(=O)=O)cc3C(=O)N([C@@H](C)CO)C[C@@H]2C)cc1	none (no result: Hedgehog inh)
CN(CC(=O)Nc1ccccc1Sc1ccccc1)S(=O)(=O)c1ccc(F)cc1	none (no result: Hedgehog inh)
CNC(=O)C1OC(C)(C(C)(C)C)OC1C(=O)NC (centres undefined)	none (no result: Hedgehog inh)
C[C@@H]1CN([C@@H](C)CO)C(=O)c2cccc(NS(=O)(=O)c3ccc(F)cc3)c2O[C@H]1CN(C)C(=O)Nc1ccc(C(F)(F)F)cc1	none
COc1ccc(CC(=O)NN2C(=O)CSCC2=O)cc1OC	none
CCOc1cccc(-c2nnc(SCC(=O)Nc3c(C)cccc3C)n2C)c1	none (no result: Hedgehog inh)
C[C@H](CO)N1C[C@H](C)[C@H](CN(C)Cc2ccccc2)Oc2ccc(NC(=O)Nc3ccccc3)cc2CC1=O	none
